This is an account of results in PubChem BioAssay (Tox21).

Activity calls are given as the source filed them. Calls come from the whole dose curve; as a rule, active = well fitted curve in the direction sought with a large enough effect in the repeat runs; inconclusive = weak or mixed curves; inactive = flat fitted curve, though single readings scatter.

The test can be described thus: qHTS assay to test for compound auto fluorescence at 535 nm (green) in HepG2 cell free culture (AID 720686). The settings on record: Cell-free medium, green autofluorescence 485/535 nm; series mostly up to 91.3 µM. An excerpt:
U.S. Tox21 Program National Center for Advancing Translational Sciences [NCATS] NIH Chemical Genomics Center [NCGC] U.S. Environmental Protection Agency [EPA] National Institutes of Environmental Health Sciences [NIEHS] National Toxicology Program [NTP] U.S. Food and Drug Administration [FDA] Tox21 Assay Overview: Compound auto fluorescence often interferes with screening of the compound library against various biological targets and signaling pathways. Some of these compounds may have fluorophoric properties. Such properties may interfere with the assay outputs resulting in false positives and/or negatives. To decrease such complications and ensure the compound activities are relevant in terms of biological response, the Tox21 10K compound library was screened for auto fluorescence. From the fluorophores used as reporter signals in our screening assays, the auto fluorescence equivalencies of compounds against three fluorophores have been evaluated: Triamterene, Fluorescein and Rose Bengal sodium for blue, green and red fluorescence, respectively. The fluorescence intensities were measured using Excitation/Emission wavelengths at 405/460nm, 485/535nm and 540/590nm for blue, green and red labels, respectively. This assay includes the green fluorescence data.
Tox21 Assay Protocol Summary: 5 uL of culture medium (MEM containing 10% FBS) per well was dispensed into black wall/clear bottom 1536-well plates using a Multidrop Combi Dispenser (ThermoFisher Scientific, Waltham, MA). After 23 nL compound or DMSO vehicle was transferred into assay plate by a pintool work station (Kalypsys, San Diego, CA), fluorescence intensities in the assay plates were measured by an Envision (PerkinElmer, Shelton, CT) plate reader using three labels for measuring blue, green and red fluorescence at […] 460, 535 and 590nm respectively.
A general note: qHTS replaces the single test concentration by a dilution series.
Take `Cc1cccc(N)c1N`: the call was inactive.
Take `CCN(CC)N=O`: the molecule was classed as inactive.
Take `O=C(Nc1ccc(Br)cc1)c1cc(Br)cc(Br)c1O`: the outcome was inactive.
The entry for `CCCCNC(=O)n1c(NC(=O)OC)nc2ccccc21` is “inactive”; for `O=[N+]([O-])c1c(Cl)c(Cl)c(Cl)c(Cl)c1Cl` it is “inactive”; for `CC(O)CCO` (stereo not given) it is “inactive”.
For the molecule `O=c1oc2ccccc2c(O)c1C(CC(O)c1ccc(-c2ccc(Br)cc2)cc1)c1ccccc1` (stereo not given), the molecule was classed as inactive.
The entry for `CC(C)(OOC(C)(C)c1ccccc1)c1ccccc1` is “inactive”; for `COc1ccc(C=O)cc1` it is “inactive”.
The entry for `CCC(C)c1ccc(O)cc1` (stereo not given) is “inactive”.
In the case of `CCN(CC)C(=O)/C(Cl)=C(\C)OP(=O)(OC)OC`, the molecule was called inactive.
For the molecule `CCOCN(C(=O)CCl)c1c(C)cccc1CC`, the result was inactive.
The entry for `CC(C)=CC1C(C(=O)OCc2coc(Cc3ccccc3)c2)C1(C)C` (stereo not given) is “inactive”.
As to `Oc1ccc(-c2ccccc2)cc1`, the molecule was called inactive.
In the case of `Cc1ccc(OP(=O)(Oc2ccc(C)cc2)Oc2ccc(C)cc2)cc1`, the molecule was classed as inactive.
On to `CC(C)C(=O)OCC(C)(C)C(OC(=O)C(C)C)C(C)C` (stereo not given), for which the result was inactive.
To `O=Cc1ccco1` belongs “inactive”; to `CCCCCCCCC(=O)NCc1ccc(O)c(OC)c1`, “inactive”; to `Cc1ccc2c(c1N)C(=O)c1ccccc1C2=O`, “inactive”.
Turning to `CNC(=O)N(C)c1nnc(C(C)(C)C)s1`, the molecule was classed as inactive.
`C=CC(=O)OCCO`: the call was inactive.
To `O=C(O)CC[N+](=O)[O-]` belongs “inactive”; to `C=C(C)[C@H]1Cc2c(ccc3c2O[C@@H]2COc4cc(OC)c(OC)cc4[C@@H]2C3=O)O1`, “inactive”; to `CCOC(=S)S`, “inactive”.
As for `c1nc[nH]n1`, the result was inactive.
The entry for `c1cc(OCC2CO2)ccc1Cc1ccc(OCC2CO2)cc1` (stereo not given) is “inactive”.
`Nn1cnnc1`: the result was inactive.
`CCCCC(CC)COC(=O)Cl` (stereo not given): the result was inactive.
To `CN(C)c1ccc(C(=O)c2ccc(N(C)C)cc2)cc1` belongs “inactive”.
The entry for `CC(C)(C)c1ccccc1O` is “inactive”.
In the case of `CC(C)(c1cc(Cl)c(O)c(Cl)c1)c1cc(Cl)c(O)c(Cl)c1`, the result was inactive.
Consider `Brc1ccc(Oc2cc(Br)c(Br)cc2Br)c(Br)c1`, for which the result was inactive.
The entry for `C=CCc1ccc(OC)cc1` is “inactive”; for `CCN(N=O)C(N)=O` it is “inactive”.
With `CCOC(=O)C(C)OC(=O)c1cc(Oc2ccc(C(F)(F)F)cc2Cl)ccc1[N+](=O)[O-]` (stereo not given), the molecule was called inactive.
For `O=S(=O)(Oc1ccc(Cl)cc1)c1ccc(Cl)cc1`, the result was inactive.
The entry for `C=CCc1ccc2c(c1)OCO2` is “inactive”; for `CCC(C)(c1ccc(O)cc1)c1ccc(O)cc1` it is “inactive”; for `Oc1cc(Cl)ccc1Oc1ccc(Cl)cc1Cl` it is “inactive”.
To `Nc1ccc(-c2ccc(N)c(N)c2)cc1N` belongs “inactive”.
